Results published in PubChem BioAssay (NCATS).
Results filed as inconclusive are left out. Active and inactive are the calls of the source. Unless noted, the call rests on the fitted dose curve; in most records, active means well fitted curve in the direction sought with a large enough effect; inconclusive means small, poorly fitted or top-dose-only effect, or another doubt; inactive means no such curve, though single readings can be large; an effect the other way counts as inactive or inconclusive.

Tests used:
[1] = qHTS profiling of the MIPE4 collection as inhibitors of Plasmodium falciparum (DD2) proliferation (AID 743345; call rule not given here); details: P. falciparum Dd2 in erythrocytes, SYBR Green DNA, 72 h; at 28.5 µM (top of the series) unless noted
In short: (§1)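 Parasite DNA was quantified by SYBR Green I fluorescence (ex 485, em 535 nm) after overnight lysis in saponin/Triton buffer at room temperature. Cultures at 0.3% parasitemia and 2.5% hematocrit were first exposed to compound for 72 h at 37 C; signals were normalised to artemisinin (0.29 uM) and vehicle wells.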

[2] = qHTS profiling of the MIPE4 collection as inhibitors of Plasmodium falciparum (DD2) proliferation (Rep 2) (AID 743346; call rule not given here); details: P. falciparum Dd2 in erythrocytes, SYBR Green DNA, 72 h; at 28.5 µM (top of the series) unless noted
In short: as §1

[3] = qHTS profiling of the MIPE4 collection as inhibitors of Plasmodium falciparum (HB3) proliferation (AID 743347; call rule not given here); details: P. falciparum HB3 in erythrocytes, SYBR Green DNA, 72 h; at 28.5 µM (top of the series) unless noted
In short: as §1

[4] = qHTS assay for measurement of the activity of small molecule inhibitors on Zika virus induced Caspase-3 activity in human iPSC derived neural progenitor cells (hNPCs) (AID 1224857); details: hNPCs ZIKV-induced caspase-3/7, Caspase-Glo luminescence, 6 h; series mostly up to 45.7 µM; further: nearly all actives have a fitted effect of over 65% in size; further: potency means the concentration at half of the fitted maximal effect
In short: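 Cells were plated at 350 per well and grown 16 to 20 hours. Compound pretreatment lasted one hour, after which ZIKV (2 FFU/cell) was added for 6 hours. Percent inhibition was normalized between uninfected and infected controls.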

[5] = qHTS Screen of the MIPE 4.0 Collection Against Ewings Sarcoma (TC32) (AID 1259256); details: TC32 Ewing sarcoma viability, CellTiter-Glo, 48 h; series mostly up to 45.8 µM; further: nearly all actives have a fitted effect of over 45% in size; further: potency means the concentration at half of the fitted maximal effect
In short: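 Compound titrations go onto adherent log-phase cells 4 h after seeding, incubate 48 h at 37C, then CellTiter-Glo luminescence reports viability relative to DMSO and cell-free controls.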

[6] = P-glycoprotein substrates identified in KB-8-5-11 adenocarcinoma cell line, qHTS therapeutic library screen (AID 1346987); details: KB-8-5-11 (P-gp overexpressing) viability, CellTiter-Glo, 72 h; series mostly up to 44.5 µM; further: nearly all actives have a fitted effect of over 65% in size; further: potency means the concentration at half of the fitted maximal effect
In short: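 Compounds are pinned in dose-response onto KB-8-5-11 cells (500 cells/well, colchicine-free medium) and left 72 h at 37 degree C. CellTiter-Glo luminescence then yields AC50 values.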

[7] = qHTS assay for measurement of the activity of small molecule inhibitors on Zika virus induced Caspase-3 activity in human astrocytoma cells (AID 1224859); details: SNB-19 ZIKV-induced caspase-3/7, luminescence, 6 h; series mostly up to 45.7 µM
In short: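 Percent inhibition of virus-induced caspase-3/7 signal is calculated against uninfected and ZIKV-infected control cells. Cells are SNB-19, infected at 2 FFU/cell for 6 h after 1 h compound exposure.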

[8] = qHTS assay to identify small molecule inhibitors of chordoma cells - UCH-1 (AID 1259355); details: UCH-1 chordoma viability, CellTiter-Glo, 48 h, combination, with auranofin plus four topoisomerase inhibitors; series mostly up to 46.1 µM; further: nearly all actives have a fitted effect of over 55% in size
In short: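 A 48hr growth-inhibition format: each drug tested at 15 concentrations together with added auranofin, camptothecin, doxorubicin, rubitecan and topotecan, with cell viability quantified as CellTiter-Glo luminescence.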

[9] = qHTS assay to identify small molecule inhibitors of chordoma cells - UCH-2 (AID 1259356); details: UCH-2 chordoma viability, CellTiter-Glo ATP luminescence, 48 h; series mostly up to 46.1 µM
[10] = P-glycoprotein substrates identified in KB-3-1 adenocarcinoma cell line, qHTS therapeutic library screen (AID 1346986); details: KB-3-1 parental cells viability, CellTiter-Glo, 72 h; series mostly up to 44.5 µM; further: nearly all actives have a fitted effect of over 60% in size
In short: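 72 h cell-killing screen, 500 cells/well, CellTiter-Glo luminescence. Paired lines KB-3-1/KB-8-5-11; P-gp dependence checked by tariquidar co-treatment and HEK-293 MDR-19 versus empty-vector cells.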

[11] = Identifying Small Molecule Inhibitors of Pancreatic Cancer Stem Cells (SN12C, Adherent) (AID 1259358); details: viability/growth inhibition; series mostly up to 46.1 µM;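 further: cell survival measured after 48 h of compound exposure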; further: potency means the concentration at half of the fitted maximal effect
In short: (§2)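 Viability is scored by CellTiter-Glo luminescence 48 h after dosing, expressed as percent activity against vehicle and no-cell references. Spheroid formats rely on cells cultured 14 days in stem cell media beforehand.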

[12] = Identifying Small Molecule Inhibitors of Pancreatic Cancer Stem Cells (A278, Adherent) (AID 1259361); details: series mostly up to 46.1 µM; further: nearly all actives have a fitted effect of over 35% in size
In short: as §2

[13] = Identifying Small Molecule Inhibitors of Pancreatic Cancer Stem Cells (Panc1, Adherent) (AID 1259362); details: Potency: viability; series mostly up to 46.1 µM; further: potency means the concentration at half of the fitted maximal effect
In short: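 Cytotoxicity read by CellTiter-Glo luminescence after 48 h compound exposure at 37C; percent activity scaled between DMSO-treated cells and cell-free wells. Spheroid formats used cells pre-formed 14 days in stem cell media on hydrogel.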

[14] = qHTS profiling of the MIPE4 collection as inhibitors of Plasmodium falciparum (3D7) proliferation (AID 743344; call rule not given here); details: P. falciparum 3D7 in erythrocytes, SYBR Green DNA fluorescence, 72 h; at 28.5 µM (top of the series) unless noted
In short: as §1

O=c1cc(-c2ccccc2)oc2cc(O)cc(O)c12
active: Potency [4] 20.9 µM
49.8%: parasite growth, % of control (lower = inhibition) [2]
inactive: Potency [5] | Potency [6]
89.3%: parasite growth remaining, % of DMSO control (lower = more inhibition) [1]
43.5%: growth, % of control [3]

CCN1CCC[C@H]1CNC(=O)c1cc(S(N)(=O)=O)ccc1OC
inactive: Potency [4] | Potency [7] | Potency [8] | outcome [9] | Potency [10] | Potency [6]

CCCNC(=O)NS(=O)(=O)c1ccc(Cl)cc1
inactive: Potency [4] | Potency [7] | Potency [8] | outcome [9] | Potency [6]

CCN(CC)CCOC(=O)c1ccc(N)cc1
inactive: Potency [4] | Potency [7] | Potency [8] | outcome [9] | Potency [6]

CC(=O)c1ccc(S(=O)(=O)NC(=O)NC2CCCCC2)cc1
inactive: Potency [4] | Potency [7] | Potency [8] | outcome [9] | Potency [6]

CC(=O)O[C@]1(C(C)=O)CC[C@H]2[C@@H]3C=C(Cl)C4=CC(=O)[C@@H]5C[C@@H]5[C@]4(C)[C@H]3CC[C@@]21C
inactive: Potency [4] | Potency [7] | Potency [8] | outcome [9]

O=C(O)c1cc(-c2ccccc2)nc2ccccc12
inactive: Potency [4] | Potency [7] | Potency [8] | outcome [9] | Potency [6]

NCCS
inactive: Potency [4] | Potency [7] | Potency [8] | outcome [9] | Potency [6]

Clc1ccc(Cn2c(CN3CCCC3)nc3ccccc32)cc1
inactive: Potency [4] | Potency [7] | Potency [8] | outcome [9]

CC1=C(/C=C/C(C)=C/C=C/C(C)=C/C(=O)Nc2ccc(O)cc2)C(C)(C)CCC1
active: IC50 (viability decrease) [12] 3.32 µM | Potency [13] 23.5 µM | Potency [6] 23.1 µM
inactive: Potency [4] | Potency [7] | Potency [8] | outcome [9] | Potency [11]

CCOC(CN1C(=O)[C@](CC(=O)Nc2ccc(C)cc2)(NC(=O)Nc2ccc(C)cc2)c2ccccc21)OCC
15.7%: growth, % of control [3]
inactive: Potency [4] | Potency [7] | Potency [5]
26.1%: parasite growth, % of control (lower = inhibition) [2]
active: Potency [11] 23.5 µM
38.2%: parasite growth remaining, % of DMSO control (lower = more inhibition) [1]

CCCCC1C(=O)N(c2ccccc2)N(c2ccccc2)C1=O
inactive: Potency [4] | Potency [7] | Potency [8] | outcome [9] | Potency [6]

O=C1NC(=O)C(c2ccccc2)(c2ccccc2)N1
inactive: Potency [4] | Potency [7] | Potency [8] | outcome [9] | Potency [6]

C[C@@H](O)[C@H]1C(=O)N2C(C(=O)O)=C(S[C@@H]3CN[C@H](C(=O)N(C)C)C3)[C@H](C)[C@H]12
109% [at 9.64 µM]: parasite growth, % of DMSO control [14]
inactive: Potency [4] | Potency [7] | Potency [8] | outcome [9] | Potency [6]
118% [at 9.64 µM]: parasite growth, % of control (lower = inhibition) [2]

CCN(CC)CCNC(=O)c1ccc(N)cc1
inactive: Potency [4] | Potency [7] | Potency [8] | outcome [9] | Potency [10] | Potency [6]

COC(=O)[C@@H]1[C@H]2C[C@H]3c4[nH]c5ccccc5c4CCN3C[C@@H]2CC[C@@H]1O
inactive: Potency [4] | Potency [7] | Potency [8] | outcome [9] | Potency [6]

C[N+](C)(C)CCCCCC[N+](C)(C)C
inactive: Potency [4] | Potency [7] | Potency [8] | outcome [9]

O=C(O)[C@H]1O[C@H](Oc2cc3oc(-c4ccccc4)cc(=O)c3c(O)c2O)[C@H](O)[C@@H](O)[C@H]1O
89%: parasite growth remaining, % of DMSO control (lower = more inhibition) [1]
96.3%: growth, % of control [3]
active: Potency [5] 18.7 µM
69.9%: parasite growth, % of DMSO control [14]
57.6%: parasite growth, % of control (lower = inhibition) [2]
inactive: Potency [4] | Potency [7] | Potency [6]

Cc1cccc(C)c1OCC(C)N (centres undefined)
inactive: Potency [4] | Potency [7] | Potency [8] | outcome [9] | Potency [6]

COc1ccccc1N1CCN(CCCNc2cc(=O)n(C)c(=O)n2C)CC1
inactive: Potency [4] | Potency [7] | Potency [8] | outcome [9] | Potency [6]

CC(=O)O[C@]1(C(C)=O)CC[C@@H]2[C@@H]3C[C@H](C)C4=CC(=O)CC[C@]4(C)[C@H]3CC[C@@]21C
24.9%: parasite growth, % of DMSO control [14]
89%: parasite growth remaining, % of DMSO control (lower = more inhibition) [1]
inactive: Potency [4] | Potency [7] | Potency [10] | Potency [6]
22%: parasite growth, % of control (lower = inhibition) [2]
16.6%: growth, % of control [3]

O=C(O)Cc1cccc2ccccc12
inactive: Potency [4] | Potency [7] | Potency [8] | outcome [9] | Potency [6]

OC[C@@H](O)[C@H](O)[C@H](O)[C@@H](O)CO
inactive: Potency [4] | Potency [7] | Potency [8] | outcome [9] | Potency [6]

O=C(NCCN1CCOCC1)c1ccc(Cl)cc1
inactive: Potency [4] | Potency [7] | Potency [8] | outcome [9] | Potency [6]

CC(=O)CCCCn1c(=O)c2c(ncn2C)n(C)c1=O
inactive: Potency [4] | Potency [7] | Potency [8] | outcome [9] | Potency [10] | Potency [6]

CC(C)NCC(O)COc1cccc2[nH]ccc12 (centres undefined)
inactive: Potency [4] | Potency [7] | Potency [8] | outcome [9] | Potency [6]

O=C1NCC2(CCN(CCc3ccccc3)CC2)O1
inactive: Potency [4] | Potency [7] | Potency [8] | outcome [9] | Potency [6]
